RmlCD inh mix: inhibitors of RmlC and RmlD coupled enzymes; RmlC/RmlD coupled enzyme inhibition, 384-well mixture HTS; inhibition, % at 5.5 µM; AID 1532; 110,000 compounds, 0.39% hits; in the data active = inhibition above about 30%, passing the limit was not always enough; inconclusive = no clear call, values can overlap the other calls
HIV RNase H inh: inhibitors of HIV-1 reverse transcriptase RNase H; P04585; RT-RNase H RNA/DNA duplex cleavage, fluorescence; inhibition, % at 10 µM; 65,000 compounds, 1.9% hits; in the data active = inhibition above about 50%
Active calls of the source: *; u = inconclusive; x = not tested or not shown; ! = not active in a repeat. This is one part of a sample in which hits are shown more often than they occur.

SMILES	RmlCD inh mix	HIV RNase H inh
Cc1n[nH]c(C)c1S(=O)(=O)N(CC(=O)N1CCc2ccccc21)c1ccc(C(C)C)cc1	2	51*
COc1cc(C(=O)Nc2sc3c(c2C(=O)NCc2ccco2)CCCC3)cc(OC)c1OC	-13	x
CCOc1cccc(-c2nnc3sc(C4CCCCC4)nn23)c1	-10	59*
COc1ccc(C2C=C(c3cccs3)Nc3nc(CCCO)nn32)cc1 (configuration not stated)	44*	0
CCCNC(=O)c1ccccc1NC(=O)c1ccccc1N(C)S(=O)(=O)c1ccc(C)cc1	5	x
O=C(O)CCCCC1CCSS1 (configuration not stated)	73*	x
COC(=O)CSc1ncnc2c1sc1nc(N3CCOCC3)c3c(c12)CCCC3	-18	x
COC(=O)c1sc2nc(N3CCCCC3)c3c(c2c1N)CC(C)(C)N(C)C3	37*	-5
Cc1cc(NC(=O)CCC(=O)N(CC(=O)NCC2CCCO2)c2ccc3c(c2)OCCO3)no1 (configuration not stated)	-33	x
O=C(NCCO)c1nc(NCCO)c2ccccc2n1	6	-15
COc1ccc(C2=NCC(CSc3nnc(-c4ccc5c(c4)OCO5)o3)S2)cc1 (configuration not stated)	-10	-23
Clc1cccc(-c2nn3c(-c4ccncc4)nnc3s2)c1	x	-9
CCOC(=O)CNc1c(-c2ccc(Cl)cc2)nc2cnccn12	x	-20
O=c1c2ccccc2sn1-c1cc(S(=O)(=O)N2CCOCC2)ccc1N1CCCC1	-7	x
CCCNC(=O)Cn1c(=O)oc2ccccc21	9	x
C=CCn1c2ccccc2c2nnc(SCCCn3c(=O)[nH]c4ccccc43)nc21	71*	x
CCCn1c(=O)c(C(=O)Nc2ccncc2)c(O)c2ccccc21	x	-9
CCN(CC)S(=O)(=O)c1ccc(C)c(NC(=O)COC(=O)c2ccc(C)c(S(=O)(=O)N3CCOCC3)c2)c1	-4	x
CCOc1ccc(-c2nnc3ccc(SCC(=O)N4CCN(c5ccccc5)CC4)nn23)cc1	x	-25
C=CCn1c(N)c(C(=O)N2CCN(C)CC2)sc1=S	-10	29
Cc1ccc2cc3cc(C(=O)NCc4ccco4)oc3nc2c1	34	51*
CCCC1COC(Cn2cncn2)(c2ccc(C)cc2)O1 (configuration not stated)	-3	-11
CCOC(=O)c1cc2c(nc1N)CC(C)(C)OC2	39*	x
COc1ccc(NS(=O)(=O)c2ccc3oc(SC4CCOC4=O)nc3c2)cc1 (configuration not stated)	-9	x
COc1ccc(S(=O)(=O)N2Cc3ccccc3CC2C(=O)Nc2nccs2)cc1 (configuration not stated)	7	x
SMILES	RmlCD inh mix	HIV RNase H inh
COC(=O)C[C@H]1c2cc(C(F)(F)F)ccc2S(=O)(=O)N1Cc1ccccc1OC	-11	x
O=c1c2[nH]c3ccccc3c2ncn1CCN1CCOCC1	22	1
CC(C)c1ccc(O)c(NC(=O)c2cccnc2)c1	10	x
CC1=C(N2CCCCC2)CCC1=O	8	x
COC(=O)C[C@H]1c2cc(C(F)(F)F)ccc2S(=O)(=O)N1C1CCCC1	-1	x
CCc1nnc(NC(=O)CSc2nc3c(cc2C#N)CCCC3)s1	37*	3
Cc1ccc(C2N(c3cccc(Cl)c3)C(=O)C3CCCN32)o1 (configuration not stated)	11	-19
Cc1cc(Nc2cc(Cl)nc(Sc3ccc(NC(=O)C4CC4)cc3)n2)n[nH]1	-11	x
COC(=O)c1c(N)sc(C(C)=O)c1C	-2	-23
CCSc1nnc(NC(=O)c2csc3c2CCC(C)C3)s1 (configuration not stated)	55	58*
CN1C(=O)N(C)C(=O)C(CCc2ccccn2)(CCc2ccccn2)C1=O	9	-8
O=C(CSc1nnc(CNc2ccc(F)cc2)o1)N1CCN(C(=O)c2ccco2)CC1	-10	-12
Cc1ccc(S(=O)(=O)N(c2nc(N(C)C)nc(N(C)C)n2)n2cnnc2)cc1	9	x
COc1ccc(Cc2nnc(NC(=O)Cc3cccs3)s2)cc1OC	0	80*
Cc1ccc(-c2nn3c(C)nnc3s2)cc1NC(=O)c1ccc(-c2ccc(Cl)cc2Cl)o1	-19	60*
O=C(NCSc1ccnc(SCNC(=O)c2ccc(F)cc2)n1)c1ccc(F)cc1	68	x
CCc1ccc(NC(=O)C(CC)Sc2nc3cc4c(cc3c(=O)n2Cc2ccco2)OCO4)cc1 (configuration not stated)	13	x
CCOc1ccc(CCNS(=O)(=O)c2cccc3nsnc23)cc1OCC	-6	-9
OCC[C@@H]1C[C@@H](O)[C@H](O)[C@@]2(CCCCO2)O1	-29	x
O=C(OCC(=O)N1CCN(C(=O)c2ccco2)CC1)c1cc(-c2ccc(Cl)c(Cl)c2Cl)nc2ccccc12	-33	x
C=CC(=C)CC(NC)c1ccccc1 (configuration not stated)	-16	51*
CCN(CC)c1ccc(N=Cc2c(O)n(CCC3=CCCCC3)c(=O)[nH]c2=O)cc1	2	18
Clc1ccc(-c2nnc3sc(-c4ccccn4)nn23)cc1	14	-8
O=C(CS(=O)(=O)c1c[nH]c2ccccc12)NC1CCCCC1	-13	x
CCCC/C(O)=N\S(=O)(=O)c1ccc(N=NN(C)C)cc1	9	x
SMILES	RmlCD inh mix	HIV RNase H inh
N#CC1=C2SCN(c3ccc(F)cc3)CN2C(=O)CC1c1cccc(F)c1 (configuration not stated)	6	51*
CCOc1ccccc1N1Cc2cc(C)c(C)cc2C1	5	53*
c1coc(-c2nnc3sc(Cc4cccs4)nn23)c1	25	50*
COCCCn1c(=N)c(C(=O)NCC2CCCO2)cc2c(=O)n3ccccc3nc21 (configuration not stated)	69*	0
Cc1ccccc1CN1C(=O)[C@H]2Cc3c([nH]c4ccccc34)C(C)(C)N2C1=O	-13	x
CCOc1ccc(NC(=O)c2cccc(OC(=S)N3CCC(C)CC3)c2)cc1	11	x
CC(C)c1nc(N2CCN(C(=O)c3ccccc3)CC2)c(C#N)c2c1COC(C)(C)C2	-19	-13
CCOCCCn1c(=NC(C)=O)c(C(=O)OCC)cc2c(=O)n3ccccc3nc21	67*	-7
O=C(CN(Cc1ccco1)C(=O)c1ccccc1)Nc1ccc(Cl)c(Cl)c1	-14	x
COc1ccc(-n2nnnc2S(=O)(=O)Cc2ccc(C(=O)O)cc2)cc1	-25	63*
O=c1c(Oc2ccccc2)coc2cc(O)cc(O)c12	3	x
O=C(CSc1nnc(-c2ccc(Cl)cc2)o1)N1CCN(c2ccccc2)CC1	x	50*
O=c1[nH]c(Cn2nnc(-c3ccccc3)n2)nc2scc(-c3ccccc3)c12	-15	53*
Cc1ccc2cc3cc(C(=O)NCCC(C)C)oc3nc2c1	x	-2
C=CCn1c(=N)c(C(=O)NCCCOC)cc2c(=O)n3cccc(C)c3nc21	50*	-25
O=C(CNS(=O)(=O)c1ccccc1)NCc1ccccn1	-1	-4
CNC(=O)c1cc2c(=O)n3cc(C)ccc3nc2n(Cc2ccco2)c1=N	x	-17
COc1cc(C2C3=C(CC(C)(C)CC3=O)Nc3c2c(=O)[nH]c(=O)n3Cc2ccccc2)ccc1O (configuration not stated)	x	67*!
Cc1cc(C)n2nc(C(=O)NCc3ccccc3)cc2n1	-9	88*
CCCCCCC1NC(C(=O)O)CS1 (configuration not stated)	-12	x
COc1ccc(N=CC2=C(Nc3ccc(OC)cc3)c3c(C)nn(-c4ccccn4)c3CC2)cc1	61*	x
